Laboratory results reported in PubChem BioAssay (EPA / NIEHS).
Records with an inconclusive call do not appear. Activity calls are given as the source filed them. The calls were made as follows: active = hit-call score of the fitted dose curve at least 0.9, where 1 is the maximum; inconclusive = response in the unintended direction; inactive = score below 0.9.

Experiment: ATG_XTT_Cytotoxicity: Cytotoxicity Assessment in the Attagene TRANS-FACTORIAL HepG2 Assay (AID 2283584)
Outline: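 Cells: human HepG2, transiently transfected with MRTU reporter constructs. Exposure 24 h. Readout: XTT, cell number. Baseline/neg ctrl DMSO; loss-of-signal scored.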
With `CCC(CC)C(=O)O` the outcome was “inactive”. For `Cc1ccc2c(c1)C(=O)c1ccccc1C2=O`, the outcome was “inactive”. For `COc1ccc(NC(C)=O)cc1N`, the outcome was “inactive”. For `C=CCCCCCCCCC(=O)OCCCC`, the outcome was “inactive”. With `CCCCCCCC(C)=O` the outcome was “inactive”. With `NC(=O)NNC(N)=O` the outcome was “inactive”. In the case of `O=C(O)C(c1ccc(Cl)cc1)c1ccc(Cl)cc1`, the outcome was “inactive”. In the case of `C=CC(C)(CCC=C(C)C)OC(=O)CC(C)C` (stereo unspecified), the outcome was “inactive”. For `O=C1CCCCCCCCCCC(=O)OCCO1`, the outcome was “inactive”. For `CCCCCCCCCCOC(C)=O`, the outcome was “inactive”. For `CCc1nccnc1C`, the outcome was “inactive”.
